Compounds without any hit were thinned out: in the full panel of roughly 79,000, 15% have a hit. Activity calls are given as the source filed them. Rule as the data show it: active = growth inhibition above about 70%; inactive = the rest.
experiment: NCI Yeast Anticancer Drug Screen. Data for the rad50 strain (AID 155);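 also: 0% = growth of vehicle-only cultures of the same strain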; conditions: S. cerevisiae rad50 strain growth inhibition; at 11.0 µM; stronger effect = higher value
Method in brief: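 A DNA repair-deficient yeast mutant serves as the test organism; compound-induced growth inhibition is calculated against vehicle-treated cells.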

SMILES	growth inhibition
CCC/C(Cl)=N\OC(=O)Nc1cccc(C(F)(F)F)c1	13% (inactive)
[O-][n+]1c2ccc(O)cc2nc2ccc(Cl)cc21	51% (inactive)
Clc1ccccc1C1OC1c1ccccc1Cl (stereo not drawn)	-73% (inactive)
c1ccc2c(c1)c1ncccc1c1nccnc21	34% (inactive)
CC(=O)Nc1ccc2c(c1)C(=Nc1ccc(C(=O)O)cc1)c1ccccc1-2	9% (inactive)
COc1ccc(OC)c2cc3ccccc3cc12	10% (inactive)
COc1cc(C2c3cc4c(cc3OC(NNc3ccccc3)C2C)OCO4)cc(OC)c1OC (stereo not drawn)	52% (inactive)
O=C1c2cc([N+](=O)[O-])ccc2-c2cccc(F)c21	61% (inactive)
CCCCCCCCCCCC(=O)N(C)C	-18% (inactive)
CCCCCCCCCCCC1=C(O)C(=O)C=C(O)C1=O	36% (inactive)
Cc1ccc(CSC(N)=Nc2ccccc2)cc1C	14% (inactive)
CCCCCCCCCCC1CCC(=O)O1 (stereo not drawn)	16% (inactive)
O=[N+]([O-])c1cc(CCl)ccc1CCl	84% (active)
Nc1ccc2c(c1)C(=O)c1cccc(N)c1C2=O	92% (active)
CCCCCCCCCCNC(=O)OCC	24% (inactive)
CC1=C(C)Cc2c(O)ccc(O)c2C1	38% (inactive)
COc1ccc2c(c1)C(=O)c1ccccc1C2	31% (inactive)
CCC(=O)OCCn1c2nc(=O)[nH]c(=O)c-2nc2cc(C)c(C)cc21	-9% (inactive)
O=C(OCCN1CCCCCC1)C(c1ccsc1)C1CCCCC1 (stereo not drawn)	25% (inactive)
Oc1c(Br)cc(Br)cc1C1CCCCC1	5% (inactive)

SMILES	growth inhibition
CC1(C)[C@@H]2CC[C@]1(C)[C@H](OC(=O)CSC#N)C2	20% (inactive)
S=C(N/N=C(/c1ccccc1)c1ccccn1)N1CCCCCC1	-20% (inactive)
Cc1ccc2[nH]c3c(C)c4cc[n+](C)cc4c(C)c3c2c1	26% (inactive)
CNC(=O)OCc1c(COC(=O)NC)c(-c2ccc(-c3ccccc3)cc2)n(C)c1C	-26% (inactive)
COc1ccccc1/C=C1\Sc2scc(-c3cccc([N+](=O)[O-])c3)[n+]2C1=O	98% (active)
O=[N+]([O-])c1ccc2c(c1)C(N1CCN(CCO)CC1)Cc1ccc(F)cc1S2 (stereo not drawn)	1% (inactive)
Cc1ccc(CCC2=CCCc3c2ccc2ccccc32)cc1	0% (inactive)
O=[N+]([O-])c1cccc2nccc(NCCCO)c12	11% (inactive)
Cc1ccc(-n2cc(-c3ccc(Cl)cc3)c(C#N)c2N)cc1	-31% (inactive)
Cc1ccc(S/N=C\c2ccccc2O)cc1	2% (inactive)
O=C(O)C1OC1(c1cccc(Cl)c1)c1ccccc1Cl (stereo not drawn)	12% (inactive)
NC(=S)N/N=C\c1nccc2ccccc12	46% (inactive)
Clc1cccc(C(Nc2nncs2)Nc2nncs2)c1Cl	22% (inactive)
O=C(OCC=C1CCCC1)c1cc([N+](=O)[O-])cc([N+](=O)[O-])c1	18% (inactive)
O=C(Nc1ccccc1)C(=O)C(C(=O)c1ccccc1)C(c1ccccc1)c1ccccc1 (stereo not drawn)	-3% (inactive)
N#CN1C2CCC1CC(=O)C2	-34% (inactive)
COc1ccccc1C(=O)OCC1CCCN2CCCCC12 (stereo not drawn)	68% (inactive)
CCNc1nnc(CSc2nc(-c3ccccc3)c(-c3ccccc3)[nH]2)s1	-13% (inactive)
O=C1c2ccccc2-c2n[nH]c3cccc1c23	67% (inactive)

same assay, conditions: S. cerevisiae rad50 strain growth inhibition; at 33.0 µM; stronger effect = higher value

SMILES	growth inhibition
CCC/C(Cl)=N\OC(=O)Nc1cccc(C(F)(F)F)c1	25% (inactive)
[O-][n+]1c2ccc(O)cc2nc2ccc(Cl)cc21	81% (active)
Clc1ccccc1C1OC1c1ccccc1Cl (stereo not drawn)	-51% (inactive)
c1ccc2c(c1)c1ncccc1c1nccnc21	55% (inactive)
CC(=O)Nc1ccc2c(c1)C(=Nc1ccc(C(=O)O)cc1)c1ccccc1-2	47% (inactive)
COc1ccc(OC)c2cc3ccccc3cc12	17% (inactive)
COc1cc(C2c3cc4c(cc3OC(NNc3ccccc3)C2C)OCO4)cc(OC)c1OC (stereo not drawn)	92% (active)
O=C1c2cc([N+](=O)[O-])ccc2-c2cccc(F)c21	84% (active)
CCCCCCCCCCCC(=O)N(C)C	29% (inactive)
CCCCCCCCCCCC1=C(O)C(=O)C=C(O)C1=O	94% (active)
Cc1ccc(CSC(N)=Nc2ccccc2)cc1C	22% (inactive)
CCCCCCCCCCC1CCC(=O)O1 (stereo not drawn)	12% (inactive)
O=[N+]([O-])c1cc(CCl)ccc1CCl	97% (active)
Nc1ccc2c(c1)C(=O)c1cccc(N)c1C2=O	95% (active)
CCCCCCCCCCNC(=O)OCC	40% (inactive)
CC1=C(C)Cc2c(O)ccc(O)c2C1	33% (inactive)
COc1ccc2c(c1)C(=O)c1ccccc1C2	48% (inactive)
CCC(=O)OCCn1c2nc(=O)[nH]c(=O)c-2nc2cc(C)c(C)cc21	15% (inactive)
O=C(OCCN1CCCCCC1)C(c1ccsc1)C1CCCCC1 (stereo not drawn)	29% (inactive)
Oc1c(Br)cc(Br)cc1C1CCCCC1	95% (active)

SMILES	growth inhibition
CC1(C)[C@@H]2CC[C@]1(C)[C@H](OC(=O)CSC#N)C2	68% (inactive)
S=C(N/N=C(/c1ccccc1)c1ccccn1)N1CCCCCC1	4% (inactive)
Cc1ccc2[nH]c3c(C)c4cc[n+](C)cc4c(C)c3c2c1	83% (active)
CNC(=O)OCc1c(COC(=O)NC)c(-c2ccc(-c3ccccc3)cc2)n(C)c1C	16% (inactive)
COc1ccccc1/C=C1\Sc2scc(-c3cccc([N+](=O)[O-])c3)[n+]2C1=O	92% (active)
O=[N+]([O-])c1ccc2c(c1)C(N1CCN(CCO)CC1)Cc1ccc(F)cc1S2 (stereo not drawn)	2% (inactive)
Cc1ccc(CCC2=CCCc3c2ccc2ccccc32)cc1	-1% (inactive)
O=[N+]([O-])c1cccc2nccc(NCCCO)c12	40% (inactive)
Cc1ccc(-n2cc(-c3ccc(Cl)cc3)c(C#N)c2N)cc1	4% (inactive)
Cc1ccc(S/N=C\c2ccccc2O)cc1	12% (inactive)
O=C(O)C1OC1(c1cccc(Cl)c1)c1ccccc1Cl (stereo not drawn)	48% (inactive)
NC(=S)N/N=C\c1nccc2ccccc12	97% (active)
Clc1cccc(C(Nc2nncs2)Nc2nncs2)c1Cl	42% (inactive)
O=C(OCC=C1CCCC1)c1cc([N+](=O)[O-])cc([N+](=O)[O-])c1	86% (active)
O=C(Nc1ccccc1)C(=O)C(C(=O)c1ccccc1)C(c1ccccc1)c1ccccc1 (stereo not drawn)	26% (inactive)
N#CN1C2CCC1CC(=O)C2	-40% (inactive)
COc1ccccc1C(=O)OCC1CCCN2CCCCC12 (stereo not drawn)	97% (active)
CCNc1nnc(CSc2nc(-c3ccccc3)c(-c3ccccc3)[nH]2)s1	77% (active)
O=C1c2ccccc2-c2n[nH]c3cccc1c23	79% (active)
